Compounds without any hit were thinned out: in the full panel of roughly 83,000, 20% have a hit.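 Compound tested at a single concentration for 48 hours in 96-well plates; a percent growth value below 10 was scored as active.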 The source made the active and inactive calls. Where a SMILES comes first, the peptide text is derived from it. [ ]: non-standard residue; d: D form. ξ: configuration not given here. ξD = NC(CC(=O)O)C(=O)O
Legend:
Test in all cases: NCI-60 one-dose screen, 48 h (100 = growth as untreated, 0 = no growth, -100 = all killed)
Conditions in all cases: 10 µM unless noted
DU-145 prostate = tested on: DU-145 prostate
K-562 leukemia = tested on: K-562 leukemia
MALME-3M melanoma = tested on: MALME-3M melanoma
RXF 393 renal = tested on: RXF 393 renal
SF-268 CNS = tested on: SF-268 CNS
SF-295 CNS = tested on: SF-295 CNS
SF-539 CNS = tested on: SF-539 CNS
UACC-257 melanoma = tested on: UACC-257 melanoma
M14 melanoma = tested on: M14 melanoma
MDA-MB-231 breast = tested on: MDA-MB-231 breast

Measured: growth

O=C(/C(Cl)=N/O)c1ccc(-c2ccccc2)cc1
inactive: DU-145 prostate 109% | K-562 leukemia 63.8% | MALME-3M melanoma 24.8% | RXF 393 renal 95.4% | SF-268 CNS 101% | SF-295 CNS 104% | SF-539 CNS 96.4% | UACC-257 melanoma 99.7% | M14 melanoma 96.7%

CCOC(=O)C1=NN(c2ccccc2)C(=O)/C1=C\N1C(=O)/C(=C/c2cccc(O)c2)SC1=S
inactive: DU-145 prostate 96.8% | K-562 leukemia 100% | MDA-MB-231 breast 87.6% | RXF 393 renal 101% | SF-268 CNS 91.7% | SF-295 CNS 104% | SF-539 CNS 107% | UACC-257 melanoma 98.3% | M14 melanoma 89.6%

CC(=O)c1ccc2c(c1)CCc1ccccc1-2
inactive: DU-145 prostate 115% | K-562 leukemia 115% | MDA-MB-231 breast 109% | RXF 393 renal 97.4% | SF-268 CNS 101% | SF-295 CNS 94.2% | SF-539 CNS 96.8% | UACC-257 melanoma 98.2% | M14 melanoma 107%

CN(C)CC(C)(CN(C)C)C(=O)/C=C/c1c(Cl)cccc1Cl
inactive: DU-145 prostate 36.4% | SF-295 CNS 78.2% | UACC-257 melanoma 52.5% | M14 melanoma 12.7%
active: K-562 leukemia -8.43% | MALME-3M melanoma -67.2% | RXF 393 renal -80.8% | SF-539 CNS -2.86%

CCOC(=O)NC(/C=C/c1ccccc1)NC(=O)OCC
inactive: DU-145 prostate 109% | K-562 leukemia 107% | MALME-3M melanoma 109% | RXF 393 renal 121% | SF-268 CNS 101% | SF-295 CNS 104% | SF-539 CNS 98.9% | UACC-257 melanoma 98.3% | M14 melanoma 103%

Nc1ccc(Oc2ccccc2)c(Cl)c1
inactive: DU-145 prostate 104% | K-562 leukemia 115% | MDA-MB-231 breast 111% | RXF 393 renal 100% | SF-268 CNS 93% | SF-295 CNS 92.1% | SF-539 CNS 91.7% | UACC-257 melanoma 94.7% | M14 melanoma 94.6%

CCOC(=O)C1=C(C(=O)c2ccccc2)C(c2cccc([N+](=O)[O-])c2)C(C(=O)c2ccccc2)=C(C(=O)OCC)N1
inactive: DU-145 prostate 97% | K-562 leukemia 21.5% | MALME-3M melanoma 93.1% | RXF 393 renal 79.3% | SF-268 CNS 93.9% | SF-295 CNS 90.2% | SF-539 CNS 95.7% | UACC-257 melanoma 105% | M14 melanoma 89.9%

CCCCCCCCCCCCCCCCCC[S+](C)CC (stereo unspecified)
active: MDA-MB-231 breast -2.38% | RXF 393 renal -81% | M14 melanoma 4.94%
inactive: DU-145 prostate 64.3% | K-562 leukemia 47.9% | SF-268 CNS 30.6% | SF-295 CNS 68.8% | SF-539 CNS 31% | UACC-257 melanoma 45.8%

O=C(Cc1nc2cc(Cl)c(Cl)cc2nc1CC(=O)c1cccnc1)c1cccnc1
inactive: DU-145 prostate 93.5% | K-562 leukemia 49.6% | MALME-3M melanoma 65.5% | RXF 393 renal 87.9% | SF-268 CNS 82.2% | SF-295 CNS 94.1% | SF-539 CNS 78.7% | UACC-257 melanoma 95.7% | M14 melanoma 76.5%

OC(Cc1cc(CC(O)(C(F)(F)F)C(F)(F)F)nc(CC(O)(C(F)(F)F)C(F)(F)F)c1)(C(F)(F)F)C(F)(F)F
active: K-562 leukemia 9.94% | MDA-MB-231 breast -45.6% | RXF 393 renal -17.2% | SF-295 CNS -8.82% | SF-539 CNS -1.21% | UACC-257 melanoma -28.3%
inactive: DU-145 prostate 24.9% | SF-268 CNS 12.9% | M14 melanoma 13.7%

Nc1nc2ncc(CNc3ccc(C(=O)NC(CCC(=O)NC(CCC(=O)NC(CCC(=O)NC(CCC(=O)NC(CCC(=O)O)C(=O)O)C(=O)O)C(=O)O)C(=O)O)C(=O)O)cc3)nc2c(=O)[nH]1 (stereo unspecified)
inactive: DU-145 prostate 108% | K-562 leukemia 97.4% | MALME-3M melanoma 90.3% | RXF 393 renal 112% | SF-268 CNS 105% | SF-295 CNS 106% | SF-539 CNS 99.8% | UACC-257 melanoma 105% | M14 melanoma 107%

O=C(Cc1nc2cc(Cl)c(Cl)cc2nc1CC(=O)c1ccccc1)c1ccccc1
inactive: DU-145 prostate 82.5% | K-562 leukemia 47.4% | MALME-3M melanoma 67.5% | RXF 393 renal 81.1% | SF-268 CNS 79.2% | SF-295 CNS 69.5% | SF-539 CNS 62.1% | UACC-257 melanoma 93.6% | M14 melanoma 75.2%

NCC(=O)NC(CC(=O)O)C(=O)O (stereo unspecified) (H-Gly-[ξD]-OH)
inactive: DU-145 prostate 105% | K-562 leukemia 106% | MALME-3M melanoma 98.1% | RXF 393 renal 109% | SF-268 CNS 107% | SF-295 CNS 101% | SF-539 CNS 99.3% | UACC-257 melanoma 96.5% | M14 melanoma 104%

O=C1C=CC(=O)N1c1ccc(O)cc1
inactive: DU-145 prostate 117% | K-562 leukemia 91.1% | MDA-MB-231 breast 94.7% | RXF 393 renal 110% | SF-268 CNS 109% | SF-295 CNS 114% | SF-539 CNS 111% | UACC-257 melanoma 106% | M14 melanoma 105%

CCCCCCCCC(=O)OCCCC(CCC(CCC1CCCO1)OC(=O)CCCCCCCC)OC(=O)CCCCCCCC (stereo unspecified)
inactive: DU-145 prostate 106% | K-562 leukemia 115% | MALME-3M melanoma 109% | RXF 393 renal 107% | SF-268 CNS 95.7% | SF-295 CNS 94.4% | SF-539 CNS 97.3% | UACC-257 melanoma 99.9% | M14 melanoma 111%

COc1cc(/C=C2\SC(=S)N(/C=C/c3nc4ccccc4[nH]c3=O)C2=O)cc(OC)c1OC
inactive: DU-145 prostate 97.7% | K-562 leukemia 88.1% | MDA-MB-231 breast 80.1% | RXF 393 renal 77.7% | SF-268 CNS 77.5% | SF-295 CNS 88.4% | SF-539 CNS 95.2% | UACC-257 melanoma 79.2% | M14 melanoma 75.4%

COc1cc(NC(=O)C2=C(C)NC(C)=C(C(=O)Nc3cc(OC)c(Cl)cc3OC)C2c2cccc([N+](=O)[O-])c2)c(OC)cc1Cl
inactive: DU-145 prostate 58.4% | K-562 leukemia 33.4% | MALME-3M melanoma 37.5% | RXF 393 renal 36.7% | SF-268 CNS 39.3% | SF-295 CNS 26.3% | SF-539 CNS 31.8% | UACC-257 melanoma 46.9% | M14 melanoma 20.1%

CC1(C)OCC(COC(c2ccccc2)(c2ccccc2)c2ccccc2)O1 (stereo unspecified)
inactive: DU-145 prostate 100% | K-562 leukemia 111% | MDA-MB-231 breast 91.7% | RXF 393 renal 116% | SF-268 CNS 94.2% | SF-295 CNS 99.2% | SF-539 CNS 104% | UACC-257 melanoma 91.7% | M14 melanoma 95.1%

Clc1ccc(Cc2nc3ccccc3s2)cc1
inactive: DU-145 prostate 98.6% | K-562 leukemia 98.1% | MDA-MB-231 breast 74% | RXF 393 renal 112% | SF-268 CNS 88.5% | SF-295 CNS 91.5% | SF-539 CNS 106% | UACC-257 melanoma 97.7% | M14 melanoma 98.2%

Cc1cc(C)c([I+]c2c(C)cc(C)cc2C)c(C)c1
inactive: DU-145 prostate 14.8%
active: MALME-3M melanoma -51.6% | MDA-MB-231 breast -55.1% | RXF 393 renal -36.7% | SF-268 CNS -66.9% | SF-295 CNS -33.7% | SF-539 CNS -74.7% | UACC-257 melanoma -49.6% | M14 melanoma -77.6%

CCOc1cc(F)c([N+](=O)[O-])cc1[N+](=O)[O-]
active: K-562 leukemia 0.671% | MALME-3M melanoma -19.2%
inactive: MDA-MB-231 breast 37.9% | RXF 393 renal 12.4% | SF-268 CNS 77.6% | SF-295 CNS 96.9% | UACC-257 melanoma 56.5% | M14 melanoma 30.5%

N#Cc1c2ccccc2nc2ccccc12
inactive: DU-145 prostate 112% | K-562 leukemia 106% | MDA-MB-231 breast 99.4% | SF-268 CNS 105% | SF-295 CNS 98.7% | UACC-257 melanoma 95.2% | M14 melanoma 120%

CC(=O)OC1CC2CCC1(C)C2(C)C (stereo unspecified)
inactive: DU-145 prostate 110% | MALME-3M melanoma 98.7% | MDA-MB-231 breast 101% | RXF 393 renal 114% | SF-268 CNS 104% | SF-295 CNS 94.5% | SF-539 CNS 104% | UACC-257 melanoma 99.6% | M14 melanoma 106%

NC(CS/C(Cl)=C/Cl)C(=O)O (stereo unspecified)
active: SF-295 CNS 9.28%
inactive: K-562 leukemia 89.2% | MALME-3M melanoma 89.6% | MDA-MB-231 breast 88.1% | RXF 393 renal 105% | SF-268 CNS 99.3% | SF-539 CNS 104% | UACC-257 melanoma 78.3% | M14 melanoma 58.2%

C1=C(c2ccccc2)c2ccccc2C1
inactive: DU-145 prostate 109% | K-562 leukemia 88.3% | RXF 393 renal 106% | SF-268 CNS 96.6% | SF-295 CNS 91% | SF-539 CNS 99.5% | UACC-257 melanoma 133% | M14 melanoma 92.2%

O=C1c2ccccc2Cc2cccc(Cl)c21
inactive: K-562 leukemia 91.5% | MALME-3M melanoma 94.2% | MDA-MB-231 breast 95.4% | RXF 393 renal 89.7% | SF-268 CNS 93% | SF-295 CNS 90.9% | SF-539 CNS 98.1% | UACC-257 melanoma 104% | M14 melanoma 111%

O/N=C1\c2ccccc2-c2ccc(F)cc21
inactive: K-562 leukemia 99.1% | MALME-3M melanoma 114% | MDA-MB-231 breast 88.2% | RXF 393 renal 111% | SF-295 CNS 117% | SF-539 CNS 97% | UACC-257 melanoma 110% | M14 melanoma 107%

CCCCCCCCCCCCCCCc1ccc(C(=O)C[n+]2ccccc2)cc1
active: DU-145 prostate -97.6% | K-562 leukemia -81.6% | MDA-MB-231 breast -53.8% | SF-268 CNS -87% | SF-295 CNS -74.8% | SF-539 CNS -98.4% | UACC-257 melanoma -76.3% | M14 melanoma -90.4%

CC1(C)OC2C(COC(c3ccccc3)(c3ccccc3)c3ccccc3)OC(c3c[nH]c4c(N)ncnc34)C2O1 (stereo unspecified)
inactive: K-562 leukemia 32.4% | MALME-3M melanoma 93.5% | MDA-MB-231 breast 75.7% | RXF 393 renal 79% | SF-268 CNS 57.4% | SF-295 CNS 57.9% | SF-539 CNS 90% | UACC-257 melanoma 74.9% | M14 melanoma 52.5%

CCN(CC)c1ccc(/C=C\C(=O)c2ccc(NC(C)=O)cc2)cc1
inactive: DU-145 prostate 60.1% | MALME-3M melanoma 117% | MDA-MB-231 breast 65.7% | RXF 393 renal 79.4% | SF-268 CNS 83.6% | SF-295 CNS 35.6% | SF-539 CNS 67.3% | UACC-257 melanoma 78.3%

CCCCCCCCCCCC[n+]1ccc2ccccc2c1
active: DU-145 prostate 8.38% | K-562 leukemia -18.4% | MDA-MB-231 breast -18% | RXF 393 renal -6.08% | SF-268 CNS -72.7% | SF-295 CNS -40.3% | SF-539 CNS -47.8% | UACC-257 melanoma -39.2% | M14 melanoma -84.2%

From PubChem BioAssay (NCI)
